Measurements as given in PMC4336329 (PLoS ONE, 2015).
Among all 310,000 compounds or so, about 14,000 (4.5%) showed an effect of 50% or more. Effects have a minus sign here. The entries come from a sample that favours strong results as a whole.

biological target: human ether-à-go-go-related gene (hERG) potassium channel (human, UniProt Q12809); assay: primary screen, population patch clamp on CHO cells stably expressing hERG; higher = less effect of the substance
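Further: peak tail current of the secondary pulse compared with the same well before compound.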

Sequence of human ether-à-go-go-related gene (hERG) potassium channel (Q12809 whole entry, looked up): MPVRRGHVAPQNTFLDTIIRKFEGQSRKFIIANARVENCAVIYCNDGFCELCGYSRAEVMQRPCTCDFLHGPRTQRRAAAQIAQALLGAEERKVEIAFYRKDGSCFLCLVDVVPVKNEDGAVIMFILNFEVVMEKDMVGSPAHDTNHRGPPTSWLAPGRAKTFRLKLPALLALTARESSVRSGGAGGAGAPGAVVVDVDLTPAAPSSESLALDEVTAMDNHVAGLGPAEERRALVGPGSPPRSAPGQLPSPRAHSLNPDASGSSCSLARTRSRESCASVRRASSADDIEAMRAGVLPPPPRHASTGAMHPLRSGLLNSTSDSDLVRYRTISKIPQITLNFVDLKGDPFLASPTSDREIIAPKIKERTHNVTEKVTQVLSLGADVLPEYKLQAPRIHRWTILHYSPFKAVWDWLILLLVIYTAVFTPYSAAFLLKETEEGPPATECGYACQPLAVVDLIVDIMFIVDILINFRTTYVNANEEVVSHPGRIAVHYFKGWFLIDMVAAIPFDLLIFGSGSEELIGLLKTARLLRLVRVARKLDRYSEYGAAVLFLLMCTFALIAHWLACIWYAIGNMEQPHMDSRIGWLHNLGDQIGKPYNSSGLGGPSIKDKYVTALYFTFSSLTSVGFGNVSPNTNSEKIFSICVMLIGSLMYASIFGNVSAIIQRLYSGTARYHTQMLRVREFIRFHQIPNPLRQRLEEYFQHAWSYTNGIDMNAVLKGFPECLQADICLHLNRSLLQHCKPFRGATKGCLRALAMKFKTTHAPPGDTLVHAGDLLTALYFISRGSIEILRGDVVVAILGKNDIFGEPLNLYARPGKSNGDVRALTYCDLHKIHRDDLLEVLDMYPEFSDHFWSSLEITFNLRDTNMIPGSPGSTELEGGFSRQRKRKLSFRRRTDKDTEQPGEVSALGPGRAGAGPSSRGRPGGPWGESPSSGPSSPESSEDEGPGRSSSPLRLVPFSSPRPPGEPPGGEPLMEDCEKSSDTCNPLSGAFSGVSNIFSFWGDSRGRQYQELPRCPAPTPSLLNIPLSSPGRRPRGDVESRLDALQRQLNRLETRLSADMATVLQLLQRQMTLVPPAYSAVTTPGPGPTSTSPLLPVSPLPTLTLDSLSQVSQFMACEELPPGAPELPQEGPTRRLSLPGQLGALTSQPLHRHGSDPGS

SMILES	hERG current change (%, negative = inhibition) at 10uM
O=C(COc1ccc(S(=O)(=O)N2CCOCC2)cc1)N1CCN(Cc2ccc3c(c2)OCO3)CC1	-10%
C=CCOc1ccc(/C=C/C(=O)OC(C)C(=O)Nc2ccc(NC(C)=O)cc2)cc1 (stereo not drawn)	4.6%
O=C(NC1CCCCC1)C1CCN(c2nccs2)CC1	4.43%
CN(CC(=O)Nc1ccc(F)cc1)C(=O)c1cc(-c2ccco2)nc2ccccc12	-32.5%
Cc1ccc(C(=O)C2CCN(C(=O)c3ccc(C)cc3)CC2)cc1	-36.8%
COc1ccc(/C=N/n2cnc3c([nH]c4ccc(F)cc43)c2=O)cc1CN1CCCC1	-68%
CCCNC(=O)CCc1c(C)nc2c(c(C)nn2-c2ccc(C)cc2)c1C	-0.266%
O=C(OCC(=O)N1CCN(c2ccccc2)CC1)c1cccc([N+](=O)[O-])c1	-28.2%
CC(=O)Nc1ccc(NC(=O)c2cc(-n3cnnc3)ccc2Cl)cc1	15.7%
O=c1c2ccccc2nc2n1CC/C2=C\N1CCN(c2ccc([N+](=O)[O-])cc2)CC1	-78.1%
CSc1ccc(CN(C)C(=O)CSCC(=O)Nc2cc(C)on2)cc1	6.59%
N#CC(c1cccc(C(F)(F)F)c1)(c1ncc(C(F)(F)F)cc1Cl)N1CCOCC1 (stereo not drawn)	4.46%
COC(=O)c1ccccc1NC(=O)N1CCN(C(=O)c2ccco2)CC1	-25%
CC1Cc2ccccc2N1c1ncnc(N)c1[N+](=O)[O-] (stereo not drawn)	-24.2%
CCOCCOC(=O)c1[nH]c2c(c1C)C(=O)CC(c1ccccc1)C2 (stereo not drawn)	7.35%
O=C(c1cccc([N+](=O)[O-])c1)N1CCN(Cc2ccc3c(c2)OCO3)CC1	-44.3%
COc1cccc(C(=O)N/N=C(/c2ccccc2)c2ccccn2)c1	6.88%
COc1ccccc1CCNC(=O)CCn1c(=O)c2cccn2c2ccc(F)cc21	5.9%
CCOCCCn1c(SCC(=O)Nc2ccccc2)nc2ccccc2c1=O	-29.4%
O=C(NCC1CCCN(Cc2cccc(F)c2)C1)c1cccc2ccccc12 (stereo not drawn)	-17.6%
Cc1nn(Cc2cccc(F)c2)c(C)c1NC(=O)c1c([N+](=O)[O-])c(C)nn1C	-9.72%
CN(c1ccc(C(=O)Nc2cccnc2)cc1)S(=O)(=O)c1ccccc1	-14.9%
Cc1c(C(=O)N2CCN(c3ccccc3F)CC2)sc2nc(-c3ccccc3)cn12	-14.1%
CC(C)CN1CCC(CNC(=O)CCc2nnc(Cc3c[nH]c4ccccc34)o2)CC1	-1.27%

SMILES	hERG current change (%, negative = inhibition) at 10uM
O=C(Cc1cccs1)Nc1cccc(C(=O)Nc2ccco2)c1	-37.9%
CC(=O)N/C(=C/c1ccc2c(c1)OCO2)C(=O)NCCCO	23.3%
COc1cc(/C=C(/C(=O)c2cccs2)c2nc3ccccc3[nH]2)cc(OC)c1O	-56.1%
COc1ccccc1S(=O)(=O)Cc1ccc(C(=O)N2CCN(c3ccc(C)cc3)C(C)C2)o1 (stereo not drawn)	-24.6%
Cc1ccc(C(=O)N/C(=C\c2ccccc2)C(=O)NCCN2CCOCC2)cc1	-62.4%
CC(C)CCN1CCN(Cc2nc3c(s2)CCCC3)CC1CCO (stereo not drawn)	-28.2%
COc1ccc(N2CCOCC2)c(NC(=O)c2ccco2)c1	-73.1%
CCOc1ccccc1Nc1nc(N)nc(CN2CCCCC2C)n1 (stereo not drawn)	-50%
COc1ccc(-c2c3c(=O)n(C)c(=O)n(C)c3cn2NC(C)=O)cc1	12.2%
Cc1oc(-c2cccc3ccccc23)nc1CN1CCN(c2ncnc3ccccc23)CC1	-11.9%
Cc1ccc(Cl)cc1N1CCN(C(=O)c2ccc(CS(=O)Cc3ccc(Cl)cc3)o2)CC1 (stereo not drawn)	13.9%
Cc1ccc(C2(C)NC(=O)N(CC(=O)N3CCN(S(=O)(=O)c4cccc(F)c4)CC3)C2=O)cc1 (stereo not drawn)	-65.7%
Cc1ccc(CN2CC(C(=O)N3CCN(S(=O)(=O)c4ccc(C)cc4C)CC3)CC2=O)cc1 (stereo not drawn)	-28.2%
c1ccc(Nc2nc(N3CCNCC3)nc(N3CCOCC3)n2)cc1	-43%
O=C1C2C3C=CC(C3)C2C(=O)N1Nc1ccc([N+](=O)[O-])cc1[N+](=O)[O-] (stereo not drawn)	3.34%
O=[N+]([O-])c1ccc(Cc2ccncc2)cc1	-26.9%
Cc1ccc(CSCC(=O)N2CCOCC2)cc1	8.89%
C[C@]12C(=O)N(c3ccc(Cl)cc3)C(=O)N1[C@@H]1c3ccccc3OC[C@@H]1[C@H]2c1ccccc1	8.19%
CC(C)C[C@@H](CSc1ccc(Br)cc1)N1CCN(C)CCC1=O	-64.7%
COc1cc(CN2CCCC(CO)(Cc3ccccc3C)C2)cc2c1OCO2 (stereo not drawn)	-27.9%
CC(C)C(=O)NC(c1ccco1)c1c(O)ccc2ccccc12 (stereo not drawn)	14.1%
CCN(CC)CCCNC(=O)Cn1cnc2sc(C)c(S(=O)(=O)N3CCC(C)CC3)c2c1=O	11.1%
Cc1ccc(NC(=O)C2CCN(S(=O)(=O)c3c(C)n[nH]c3C)CC2)nc1	-23%
COc1ccc(-c2cc3nc(C)c(CCC(=O)NCc4ccc(F)cc4)c(C)n3n2)c(OC)c1	-60.4%
